The results in this text go back to paper PMC7862700, “An all-to-all approach to the identification of sequence-specific readers for epigenetic DNA modifications on cytosine”.

What all share (assay): DAPPL (digital affinity profiling via proximity ligation, sequencing); 10 mM Tris-HCl pH 7.5, 50 mM NaCl, 1 mM DTT, 4% glycerol, room temperature, 30 min; GST-TFs on glutathione beads, 16-mer random dsDNA library, 0.1% formaldehyde crosslink after washing; high values mean tight binding
Holding throughout (settings): protein: recombinant; tags: N-terminal GST; dsDNA, one strand shown

For assay [1], the target named is T1, GABPA (Homo sapiens, UniProt Q06546 1-454).
T1 sequence: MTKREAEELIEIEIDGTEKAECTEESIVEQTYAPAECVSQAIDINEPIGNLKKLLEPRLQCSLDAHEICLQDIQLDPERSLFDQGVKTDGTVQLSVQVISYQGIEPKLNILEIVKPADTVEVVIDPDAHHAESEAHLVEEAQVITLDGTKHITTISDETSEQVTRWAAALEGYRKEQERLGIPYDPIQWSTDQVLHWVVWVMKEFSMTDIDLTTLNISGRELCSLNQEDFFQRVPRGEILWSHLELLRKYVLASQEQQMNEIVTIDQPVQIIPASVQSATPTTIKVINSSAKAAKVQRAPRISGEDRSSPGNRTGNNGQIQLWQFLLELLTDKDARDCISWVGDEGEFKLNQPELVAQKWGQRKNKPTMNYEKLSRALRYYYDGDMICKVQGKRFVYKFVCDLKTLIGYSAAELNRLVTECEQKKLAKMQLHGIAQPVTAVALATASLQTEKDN
Put shortly: (§1)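 GST fusions of human transcription factors were expressed in yeast and captured with glutathione beads. Once given DNA barcodes and pooled alongside a tag-only sample, they were incubated for 30 min at room temperature with 200 nmole of a random double-stranded 16-mer DNA library in Tris/NaCl/DTT/glycerol buffer, then washed, crosslinked (0.1% formaldehyde), proximity-ligated, PCR-amplified and sequenced on an Illumina NextSeq500. The binding signal of each hexamer is its read frequency for a factor divided by its frequency for the tag-only sample.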

For assay [2], the target named is ELF1 (Homo sapiens, UniProt P32519 1-619). The method, boiled down:
as §1

The target in assay [3] is T2, EHF (Homo sapiens, UniProt Q9NZC4 1-300).
T2 sequence: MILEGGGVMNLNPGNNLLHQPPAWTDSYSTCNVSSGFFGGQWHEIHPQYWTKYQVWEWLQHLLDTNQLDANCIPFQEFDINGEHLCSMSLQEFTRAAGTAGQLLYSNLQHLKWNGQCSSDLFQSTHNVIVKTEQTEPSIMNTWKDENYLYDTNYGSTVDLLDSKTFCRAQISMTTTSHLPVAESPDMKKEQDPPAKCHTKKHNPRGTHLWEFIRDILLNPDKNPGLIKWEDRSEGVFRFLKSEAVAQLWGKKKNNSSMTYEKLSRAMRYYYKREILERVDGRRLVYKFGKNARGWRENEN
Put shortly: as §1

Assay [4] deals with SPI1 (Homo sapiens, UniProt P17947 1-270). The method, boiled down: as §1
For assay [5], the target named is SPIB (Homo sapiens, UniProt Q01892 1-262). The method, boiled down: as §1
Assay [6] addresses T3, FEV (Homo sapiens, UniProt Q99581 1-238).
T3 sequence: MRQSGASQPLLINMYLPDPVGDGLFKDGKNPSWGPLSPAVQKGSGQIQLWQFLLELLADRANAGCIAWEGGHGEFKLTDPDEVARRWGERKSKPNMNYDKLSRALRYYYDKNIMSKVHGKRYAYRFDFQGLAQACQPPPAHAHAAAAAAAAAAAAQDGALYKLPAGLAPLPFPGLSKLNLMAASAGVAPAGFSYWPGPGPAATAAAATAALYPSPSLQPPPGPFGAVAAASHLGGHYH
The method, boiled down: as §1

Assay [7] addresses ETV5 (Homo sapiens, UniProt P41161 1-510). Put shortly: as §1
In assay [8] the target is ELF4 (Homo sapiens, UniProt Q99607 1-663). The method, boiled down: as §1
Assay [9] has as its target T4, ELK4 (Homo sapiens, UniProt P28324-2 1-405).
T4 sequence: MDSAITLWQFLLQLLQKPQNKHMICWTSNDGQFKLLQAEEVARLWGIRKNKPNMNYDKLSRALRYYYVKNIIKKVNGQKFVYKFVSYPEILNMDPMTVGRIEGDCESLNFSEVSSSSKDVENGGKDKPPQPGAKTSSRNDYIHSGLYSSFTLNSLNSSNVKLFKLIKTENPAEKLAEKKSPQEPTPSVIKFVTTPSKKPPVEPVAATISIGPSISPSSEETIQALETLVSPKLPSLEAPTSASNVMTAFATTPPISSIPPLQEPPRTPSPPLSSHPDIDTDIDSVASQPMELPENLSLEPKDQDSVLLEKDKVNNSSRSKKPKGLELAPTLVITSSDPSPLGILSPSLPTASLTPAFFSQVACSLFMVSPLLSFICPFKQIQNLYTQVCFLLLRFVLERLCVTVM
Put shortly:
as §1

For assay [10], the target named is T5, ETV2 (Homo sapiens, UniProt O00321 1-342).
T5 sequence: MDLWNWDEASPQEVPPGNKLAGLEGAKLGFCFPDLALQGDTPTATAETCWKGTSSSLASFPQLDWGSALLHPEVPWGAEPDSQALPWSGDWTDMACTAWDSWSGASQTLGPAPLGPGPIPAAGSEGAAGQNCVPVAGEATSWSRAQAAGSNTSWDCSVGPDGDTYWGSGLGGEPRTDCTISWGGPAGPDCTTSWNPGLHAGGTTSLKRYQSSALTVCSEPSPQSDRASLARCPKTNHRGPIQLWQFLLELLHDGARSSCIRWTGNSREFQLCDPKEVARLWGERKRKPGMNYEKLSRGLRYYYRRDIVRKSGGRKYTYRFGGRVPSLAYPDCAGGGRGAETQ
Put shortly:
as §1

Assay [11] addresses ETV1 (Homo sapiens, UniProt P50549 1-477). Put shortly:
as §1

Assay [12] addresses T6, ERF (Homo sapiens, UniProt P50548 1-548).
T6 sequence: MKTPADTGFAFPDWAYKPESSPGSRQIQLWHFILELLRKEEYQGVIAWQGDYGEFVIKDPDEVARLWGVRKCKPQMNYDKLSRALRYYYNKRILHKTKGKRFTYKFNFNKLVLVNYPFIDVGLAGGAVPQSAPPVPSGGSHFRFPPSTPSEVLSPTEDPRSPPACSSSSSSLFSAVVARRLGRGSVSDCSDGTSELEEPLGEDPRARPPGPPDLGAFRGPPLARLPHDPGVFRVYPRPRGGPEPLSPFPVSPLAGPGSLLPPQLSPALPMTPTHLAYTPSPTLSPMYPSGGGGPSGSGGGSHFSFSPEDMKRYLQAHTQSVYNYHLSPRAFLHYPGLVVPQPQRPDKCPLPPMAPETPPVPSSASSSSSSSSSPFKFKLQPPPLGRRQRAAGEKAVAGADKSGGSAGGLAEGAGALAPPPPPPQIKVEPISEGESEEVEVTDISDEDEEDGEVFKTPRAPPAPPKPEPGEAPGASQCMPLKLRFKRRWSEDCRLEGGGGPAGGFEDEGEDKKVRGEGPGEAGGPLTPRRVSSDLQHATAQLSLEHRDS
The method, boiled down:
as §1

For assay [13], the target named is T7, ETS2 (Homo sapiens, UniProt P15036 1-469).
T7 sequence: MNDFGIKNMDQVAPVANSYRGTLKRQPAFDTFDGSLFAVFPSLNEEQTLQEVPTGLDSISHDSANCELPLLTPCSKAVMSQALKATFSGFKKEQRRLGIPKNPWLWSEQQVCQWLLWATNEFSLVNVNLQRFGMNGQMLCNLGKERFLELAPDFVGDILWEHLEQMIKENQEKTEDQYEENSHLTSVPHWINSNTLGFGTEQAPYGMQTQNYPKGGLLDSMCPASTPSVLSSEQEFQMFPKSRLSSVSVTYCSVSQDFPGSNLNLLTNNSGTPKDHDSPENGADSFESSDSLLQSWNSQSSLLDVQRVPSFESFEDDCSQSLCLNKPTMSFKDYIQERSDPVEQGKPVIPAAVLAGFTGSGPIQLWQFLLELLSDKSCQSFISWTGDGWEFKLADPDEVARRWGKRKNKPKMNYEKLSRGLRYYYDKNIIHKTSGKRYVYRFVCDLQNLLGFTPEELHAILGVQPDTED
Put shortly:
as §1

Assay [14] deals with T8, ETV7 (Homo sapiens, UniProt Q9Y603 1-341).
T8 sequence: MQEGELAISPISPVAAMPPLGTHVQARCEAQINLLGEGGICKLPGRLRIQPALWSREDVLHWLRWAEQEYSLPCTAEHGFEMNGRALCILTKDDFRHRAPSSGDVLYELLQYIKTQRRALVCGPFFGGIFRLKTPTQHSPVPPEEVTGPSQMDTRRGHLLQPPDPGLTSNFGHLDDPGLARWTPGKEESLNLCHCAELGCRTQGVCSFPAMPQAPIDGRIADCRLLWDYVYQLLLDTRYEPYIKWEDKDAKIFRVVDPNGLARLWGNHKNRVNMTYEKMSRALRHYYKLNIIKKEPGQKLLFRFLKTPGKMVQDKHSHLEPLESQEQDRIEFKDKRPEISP
Put shortly:
as §1

Assay [15] addresses T9, ETV3 (Homo sapiens, UniProt P41162-2 1-143).
T9 sequence: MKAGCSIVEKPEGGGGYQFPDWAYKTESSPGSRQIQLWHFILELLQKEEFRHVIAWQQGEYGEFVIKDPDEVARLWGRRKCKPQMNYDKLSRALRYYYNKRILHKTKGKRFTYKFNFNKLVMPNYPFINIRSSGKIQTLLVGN
The method, boiled down: as §1

For assay [16], the target named is ETV6 (Homo sapiens, UniProt P41212 1-452). Put shortly: as §1
Assay [17] concerns the target T10, ELF3 (Homo sapiens, UniProt P78545 1-371).
T10 sequence: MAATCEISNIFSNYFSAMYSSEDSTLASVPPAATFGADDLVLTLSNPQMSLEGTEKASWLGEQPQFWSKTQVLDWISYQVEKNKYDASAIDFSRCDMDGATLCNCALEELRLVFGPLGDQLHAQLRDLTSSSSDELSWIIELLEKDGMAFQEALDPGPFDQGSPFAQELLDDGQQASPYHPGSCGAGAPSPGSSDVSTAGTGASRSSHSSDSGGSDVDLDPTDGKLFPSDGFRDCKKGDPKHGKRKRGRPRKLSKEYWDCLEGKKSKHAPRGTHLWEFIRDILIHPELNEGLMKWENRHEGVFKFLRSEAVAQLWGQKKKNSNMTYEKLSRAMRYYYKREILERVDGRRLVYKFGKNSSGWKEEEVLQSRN
Put shortly: as §1

In assay [18] the target is T11, ETV3L (Homo sapiens, UniProt Q6ZN32 1-361).
T11 sequence: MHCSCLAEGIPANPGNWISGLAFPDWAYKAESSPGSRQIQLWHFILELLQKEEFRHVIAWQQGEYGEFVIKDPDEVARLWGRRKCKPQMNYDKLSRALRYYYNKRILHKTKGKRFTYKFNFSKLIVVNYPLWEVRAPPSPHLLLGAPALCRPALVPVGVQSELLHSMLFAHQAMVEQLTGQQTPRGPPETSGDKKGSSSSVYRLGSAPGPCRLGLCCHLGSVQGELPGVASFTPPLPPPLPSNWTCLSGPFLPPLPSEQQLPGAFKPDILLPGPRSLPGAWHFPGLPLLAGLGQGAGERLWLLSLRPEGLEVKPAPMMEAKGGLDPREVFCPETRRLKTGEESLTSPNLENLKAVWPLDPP
Put shortly:
as §1

ETV1, sequence (P50549 whole entry): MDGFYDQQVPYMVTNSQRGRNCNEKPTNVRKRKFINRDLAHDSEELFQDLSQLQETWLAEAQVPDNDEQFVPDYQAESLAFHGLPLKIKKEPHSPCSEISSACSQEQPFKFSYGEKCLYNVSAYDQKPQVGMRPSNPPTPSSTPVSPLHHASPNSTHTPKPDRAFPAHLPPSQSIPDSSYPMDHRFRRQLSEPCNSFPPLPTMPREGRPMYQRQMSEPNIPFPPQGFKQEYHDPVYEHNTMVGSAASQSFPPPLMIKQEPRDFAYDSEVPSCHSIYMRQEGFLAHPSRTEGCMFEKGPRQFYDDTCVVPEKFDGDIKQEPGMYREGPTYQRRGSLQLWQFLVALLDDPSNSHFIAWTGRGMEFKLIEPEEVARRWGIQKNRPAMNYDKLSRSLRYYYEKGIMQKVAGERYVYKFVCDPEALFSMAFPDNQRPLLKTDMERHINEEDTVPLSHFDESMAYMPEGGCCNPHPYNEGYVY
ELF1, sequence (P32519 whole entry): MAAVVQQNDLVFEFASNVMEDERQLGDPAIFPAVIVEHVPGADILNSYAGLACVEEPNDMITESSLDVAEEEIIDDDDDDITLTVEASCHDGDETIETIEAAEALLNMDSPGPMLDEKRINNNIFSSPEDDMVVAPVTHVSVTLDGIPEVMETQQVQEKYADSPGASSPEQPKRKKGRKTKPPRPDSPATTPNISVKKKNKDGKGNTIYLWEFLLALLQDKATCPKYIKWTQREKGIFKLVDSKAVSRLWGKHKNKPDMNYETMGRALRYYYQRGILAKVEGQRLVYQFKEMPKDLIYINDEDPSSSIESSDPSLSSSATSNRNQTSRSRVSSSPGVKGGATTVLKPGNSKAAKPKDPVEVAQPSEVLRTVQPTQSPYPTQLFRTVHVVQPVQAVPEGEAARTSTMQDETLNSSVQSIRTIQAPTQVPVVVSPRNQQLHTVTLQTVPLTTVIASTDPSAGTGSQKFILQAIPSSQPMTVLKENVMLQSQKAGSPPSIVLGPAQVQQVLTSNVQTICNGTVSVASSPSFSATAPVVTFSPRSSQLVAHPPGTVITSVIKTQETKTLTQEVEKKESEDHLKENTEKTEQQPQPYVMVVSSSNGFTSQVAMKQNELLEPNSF
ETV5, sequence (P41161 whole entry): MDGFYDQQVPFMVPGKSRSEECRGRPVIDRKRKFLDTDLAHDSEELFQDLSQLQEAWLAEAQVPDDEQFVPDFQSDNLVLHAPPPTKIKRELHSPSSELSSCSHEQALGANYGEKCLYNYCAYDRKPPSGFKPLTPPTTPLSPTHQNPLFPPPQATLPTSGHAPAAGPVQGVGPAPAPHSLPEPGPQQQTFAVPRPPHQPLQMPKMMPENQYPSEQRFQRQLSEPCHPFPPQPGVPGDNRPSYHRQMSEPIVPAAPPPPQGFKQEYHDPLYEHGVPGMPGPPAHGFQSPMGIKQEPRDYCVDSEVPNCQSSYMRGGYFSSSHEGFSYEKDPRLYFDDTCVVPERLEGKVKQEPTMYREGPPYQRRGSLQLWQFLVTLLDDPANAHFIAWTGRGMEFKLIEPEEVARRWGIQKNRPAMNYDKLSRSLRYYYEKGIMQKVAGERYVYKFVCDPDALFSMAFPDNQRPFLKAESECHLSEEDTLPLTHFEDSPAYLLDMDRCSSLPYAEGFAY
ELF4, sequence (Q99607 whole entry): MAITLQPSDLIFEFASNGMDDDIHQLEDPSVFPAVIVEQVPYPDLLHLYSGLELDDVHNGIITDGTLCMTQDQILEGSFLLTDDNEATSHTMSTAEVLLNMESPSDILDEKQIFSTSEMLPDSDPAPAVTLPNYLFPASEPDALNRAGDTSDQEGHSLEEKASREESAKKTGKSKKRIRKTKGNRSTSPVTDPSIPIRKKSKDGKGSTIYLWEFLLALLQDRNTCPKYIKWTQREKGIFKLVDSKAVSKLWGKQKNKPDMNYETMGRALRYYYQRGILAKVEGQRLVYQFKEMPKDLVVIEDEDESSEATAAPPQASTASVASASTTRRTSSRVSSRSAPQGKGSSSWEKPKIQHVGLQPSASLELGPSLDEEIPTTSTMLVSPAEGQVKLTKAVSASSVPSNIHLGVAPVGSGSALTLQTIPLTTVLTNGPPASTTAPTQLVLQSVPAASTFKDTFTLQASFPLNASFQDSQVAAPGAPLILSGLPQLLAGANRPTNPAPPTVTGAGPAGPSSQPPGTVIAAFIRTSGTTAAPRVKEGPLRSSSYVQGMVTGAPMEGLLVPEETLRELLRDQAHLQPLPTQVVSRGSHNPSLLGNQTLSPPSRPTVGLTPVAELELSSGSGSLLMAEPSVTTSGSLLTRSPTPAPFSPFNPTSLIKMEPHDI
SPIB, sequence (Q01892 whole entry): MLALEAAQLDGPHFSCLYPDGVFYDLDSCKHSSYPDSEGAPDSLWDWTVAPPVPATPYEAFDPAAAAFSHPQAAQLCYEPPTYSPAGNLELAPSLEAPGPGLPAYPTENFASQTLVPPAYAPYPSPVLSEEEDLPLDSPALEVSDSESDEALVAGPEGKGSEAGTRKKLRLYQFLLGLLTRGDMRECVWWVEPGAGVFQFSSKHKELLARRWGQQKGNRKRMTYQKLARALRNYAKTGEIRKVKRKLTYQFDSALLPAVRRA
ETV6, sequence (P41212 whole entry): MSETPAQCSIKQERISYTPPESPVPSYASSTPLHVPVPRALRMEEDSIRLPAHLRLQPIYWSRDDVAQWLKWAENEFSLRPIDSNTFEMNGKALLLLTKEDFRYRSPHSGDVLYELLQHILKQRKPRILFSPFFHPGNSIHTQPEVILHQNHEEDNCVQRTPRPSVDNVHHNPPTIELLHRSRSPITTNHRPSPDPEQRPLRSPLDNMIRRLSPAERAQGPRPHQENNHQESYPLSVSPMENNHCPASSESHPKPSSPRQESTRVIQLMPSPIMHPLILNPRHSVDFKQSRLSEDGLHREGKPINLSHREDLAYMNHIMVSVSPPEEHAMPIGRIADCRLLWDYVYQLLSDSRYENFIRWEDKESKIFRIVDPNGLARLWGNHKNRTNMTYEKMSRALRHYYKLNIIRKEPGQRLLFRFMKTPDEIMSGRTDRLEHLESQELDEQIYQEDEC

With GTAACC, the binding signal in assay [1] was 1.01 fold enrichment (6-mer frequency, TF over GST control); in assay [2] it was 1.05 fold enrichment (6-mer frequency, TF over GST control); in [3] it was 1.11 fold enrichment (6-mer frequency, TF over GST control); in [4], 1.01 fold enrichment (6-mer frequency, TF over GST control); in assay [5], 1.1 fold enrichment (6-mer frequency, TF over GST control); in assay [6], 1.04 fold enrichment (6-mer frequency, TF over GST control). In addition, the binding signal in assay [7] was 1.05 fold enrichment (6-mer frequency, TF over GST control); in assay [8] it was 1.05 fold enrichment (6-mer frequency, TF over GST control); in assay [9], 1.02 fold enrichment (6-mer frequency, TF over GST control); in [10], 1.06 fold enrichment (6-mer frequency, TF over GST control); in assay [11], 1.09 fold enrichment (6-mer frequency, TF over GST control); in assay [12], 1.11 fold enrichment (6-mer frequency, TF over GST control). The binding signal is 1.1 fold enrichment (6-mer frequency, TF over GST control) in [13]; 1.07 fold enrichment (6-mer frequency, TF over GST control) in assay [14]; 1.13 fold enrichment (6-mer frequency, TF over GST control) in [15]; 1.07 fold enrichment (6-mer frequency, TF over GST control) in assay [16].
As to GCACAC, the binding signal in assay [2] is 1.02 fold enrichment (6-mer frequency, TF over GST control); in [6], 1.02 fold enrichment (6-mer frequency, TF over GST control); in assay [7], 1.02 fold enrichment (6-mer frequency, TF over GST control); in assay [8] it was 1.05 fold enrichment (6-mer frequency, TF over GST control); in assay [10] it was 1.01 fold enrichment (6-mer frequency, TF over GST control); in assay [17], 1.03 fold enrichment (6-mer frequency, TF over GST control). The binding signal in assay [11] is 1 fold enrichment (6-mer frequency, TF over GST control); in assay [12], 1.12 fold enrichment (6-mer frequency, TF over GST control); in [18] it was 1.04 fold enrichment (6-mer frequency, TF over GST control); in assay [15], 1.05 fold enrichment (6-mer frequency, TF over GST control).
